Source: PubChem BioAssay (NCATS)
Inconclusive results are not listed. Calls of active or inactive are those of the source. Calls follow the shape of the full dose curve.

Biological target: Estrogen receptor (Homo sapiens) (UniProt P03372)
Test: qHTS assay for small molecule agonists of estrogen receptor alpha signaling (AID 588514); also: nearly all actives have a fitted effect of over 70% in size
Conditions: ER-alpha-UAS-bla HEK293, beta-lactamase ratio, 18 h, percent of full estradiol response, vehicle zero; series mostly up to 76.8 µM
From the text: NIH Chemical Genomics Center [NCGC]
U.S. Environmental Protection Agency [EPA]
National Institutes of Environmental Health Sciences [NIEHS]
National Toxicology Program [NTP]
Estrogen receptor alpha (ER-alpha) is an important member of nuclear hormone receptors. ER-alpha plays important role in breast cancer as well as in other women's health issues. The majority of breast cancers is estrogen receptor (ER) positive and depends on estrogen for growth. There is also growing concern for some of environmental chemicals which may contribute the increasing the incidence of breast cancer. Therefore, it is important to understand the effect of environmental chemicals in ER-alpha signaling pathway.
NCGC Assay Protocol Summary
Using a beta-lactamase reporter-gene under control of the ER response element, a cell-based assay [ER-alpha-UAS-bla GripTiteTM cell-Based Assay from Invitrogen] was used to measure ER-alpha signaling pathway in agonist mode. ER-alpha-UAS-bla-GripTite HEK 293 cells were used with assay medium containing 2% charcoal/dextran treated FBS, 0.1 mM NEAA and 1 mM sodium pyruvate. Cells were cultured in this assay medium overnight in the flasks before the assay. The assay was performed in clear bottom black Greiner 1536-well plates. 17-beta-estradiol was used as a positive control in the screen. Library compounds were measured for their ability to either stimulate the reporter gene activity. Compounds were screened in a titration series in 1536-well format. […] Data was normalized relative to 17-beta-estradiol control (20 nM, 100%), and DMSO only wells (basal, 0%). Concentration-response titration points for each compound were fitted to the Hill equation yielding concentrations of half-maximal stimulation (EC50) and maximal response (efficacy) values.
qHTS protocol for ER-alpha beta-lactamase assay in agonist mode
[Step] [Parameter] [Value] [Description]
1. Reagent; 6 uL; 5000 cells/well
2. Incubation; 37 C for 4 hrs
4. Controls (17-beta-estradiol); 23 nL
- Dose response, start 1uM, 1:3 dilutions with duplicates
- Two columns with 20 and 0.5 nM (final) concentration.
5. Incubation; 37 C for 18 hrs
6. Detection reagent; 1 uL of CCF4-dye
7. Incubation; RT for 2 hrs
8. Detection; Fluorescence; Envision plate reader or Acumen plate reader

Sequence of Estrogen receptor (Homo sapiens) (P03372 whole entry, looked up): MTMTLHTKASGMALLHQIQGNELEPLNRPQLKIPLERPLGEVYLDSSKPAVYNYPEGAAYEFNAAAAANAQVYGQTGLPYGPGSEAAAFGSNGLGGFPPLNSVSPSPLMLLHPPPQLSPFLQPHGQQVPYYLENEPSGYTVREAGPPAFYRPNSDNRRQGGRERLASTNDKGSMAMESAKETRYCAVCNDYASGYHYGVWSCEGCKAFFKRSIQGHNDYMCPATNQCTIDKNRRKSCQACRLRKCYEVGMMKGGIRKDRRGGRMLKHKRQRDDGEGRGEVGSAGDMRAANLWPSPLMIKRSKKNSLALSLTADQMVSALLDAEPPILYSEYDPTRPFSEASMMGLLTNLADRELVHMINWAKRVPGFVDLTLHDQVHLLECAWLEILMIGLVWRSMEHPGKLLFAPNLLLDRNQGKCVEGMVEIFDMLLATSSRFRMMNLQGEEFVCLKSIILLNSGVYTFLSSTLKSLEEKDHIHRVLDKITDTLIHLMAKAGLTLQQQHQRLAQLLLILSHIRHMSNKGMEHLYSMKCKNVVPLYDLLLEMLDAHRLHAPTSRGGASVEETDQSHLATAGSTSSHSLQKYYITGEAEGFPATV

Structure (SMILES) | outcome
Cc1cccc(Nc2cc(Cl)nc(SCC(=O)O)n2)c1C | inactive
CCCCC(CC)COC(=O)c1ccccc1O (stereo unspecified) | inactive
CNC(=O)Oc1ccc2c(c1)[C@]1(C)CCN(C)[C@@H]1N2C | inactive
COc1ccccc1O | inactive
Nc1ccc(S(=O)(=O)Nc2nccs2)cc1 | inactive
C[C@]12C[C@H](O)[C@H]3[C@@H](CCC4=CC(=O)CC[C@@]43C)[C@@H]1CC[C@@H]2C(=O)CO | inactive
CC1(C)[C@@H]2CC[C@@]1(C)C(=O)C2 | inactive
[Cl][In]([Cl])[Cl] | inactive
NC(=O)N/N=C/c1ccc([N+](=O)[O-])o1 | inactive
CC12CCC(CC1)C(C)(C)O2 | inactive
CN(C)CCC=C1c2ccccc2CCc2ccccc21 | inactive
